Measured values published in PubChem BioAssay (NCATS).
Inconclusive results are not listed. Entries that show only a call come without a potency. Calls of active or inactive are those of the source. The call rests on the fitted dose curve; in most records, active means well fitted cell-killing curve with a large enough effect; inconclusive means small, poorly fitted or top-dose-only effect; inactive means flat fitted curve, though single readings scatter.

Assay: qHTS of pediatric cancer cell lines to identify multiple opportunities for drug repurposing: Primary screen for U-2 OS cells (AID 1347096); further: nearly all actives have a fitted effect of over 50% in size
Details: U-2 OS viability, CellTiter-Glo luminescence, 48 h; series mostly up to 46 µM
Text: Drug repurposing or repositioning has been offered as a strategy for drug development in oncology programs. This approach has special potential for childhood cancers and other rare or orphan diseases, where the expected return on new drug development has been a disincentive to pharmaceuticals.
In this project we exploit the poly-pharmacology of drugs to discover new indications via phenotypic screening of a panel of 19 well-characterized cell lines derived from solid tumors seen in children and adolescents. The goal is to identify approved drugs with previously unrecognized anticancer properties that has the potential to reveal new mechanisms and biological processes involved in carcinogenesis or drug resistance. We employed a titration-based paradigm (quantitative high-throughput screening or qHTS), where all compounds were tested at multiple concentrations for their effect on cell viability. Concentration-response curves (CRCs) were derived directly from the primary screen, and both potency and efficacy values were used to identify compounds with robust bioactivity profiles. We screened the NIH Chemical Genomics Center (NCGC) Pharmaceutical Collection (NPC) and Mechanism Interrogation Plate (MIPE) small molecule collections of approved and investigational compounds against these cell lines; and measured metabolically active cells after 48 hours of compound treatment as a proxy for cell viability.
Assay Submitter: Nathalia J. Martinez, National Center for Advancing Translational Sciences, National Institutes of Health, Rockville, MD, USA; email: natalia.martinez@nih.gov
[1] Shen, M et al. Quantitative high-throughput phenotypic screening of pediatric cancer cell lines identifies multiple opportunities for drug repurposing. Oncotarget 2017 Dec 19;9(4):4758-4772. PMID 29435139.
The cells were obtained from University of North Carolina (UNC), Pediatric Preclinical Testing Program (PPT), and Coriell Institute (CI).
qHTS cell viability assay:
Cells were assayed in growth media at a density of 500-1,000 cells/well. Five microliters of cells were dispensed into 1,536-well, white, solid-bottom, TC-treated plates (Greiner Bio One) using a multidrop dispenser and incubated at 37 degrees C, 5% CO2, under a humidified atmosphere for 5 hours. Twenty-three nanoliters of compounds and controls (neutral control DMSO or positive control bortezomib at final concentration of 2.3 µM) were subsequently transferred by Kalypsys pintool. For primary screens, the MIPE collection was tested at 11-point dilutions (final concentrations range from 0.78 nM to 46 µM) and the NPC collection at 8-point dilutions (final concentrations range from 0.59 nM to 46 µM). Compounds tested in follow-up screens were assayed at 11-point dilutions. Cells were incubated for 48 hours, followed by addition of 3 µL of CellTiter-Glo (Promega). After a 15 min incubation at room temperature, samples were analyzed for luminescence intensity using a ViewLux High-throughput CCD imager equipped with clear filters.
Potency means the concentration at half of the fitted maximal effect.

SMILES	Potency
CCN(CCCCOC(=O)c1ccc(OC)c(OC)c1)C(C)Cc1ccc(OC)cc1 (stereo not given)	inactive
O=C1[C@H]2CCCC[C@H]2C(=O)N1CCCCN1CCN(c2nsc3ccccc23)CC1	inactive
CC(=O)[C@H]1CC[C@H]2[C@@H]3C[C@H](C)C4=CC(=O)CC[C@]4(C)[C@H]3[C@@H](O)C[C@]12C	inactive
CC(=O)Oc1ccc2c(c1)CC[C@@H]1[C@@H]2CC[C@]2(C)[C@@H](O)CC[C@@H]12	inactive
CCN1CCN(c2cc3c(cc2F)c(=O)c(C(=O)O)cn3C2CC2)CC1	inactive
O=C1OC(c2ccc(O)cc2)(c2ccc(O)cc2)c2ccccc21	inactive
CCCCOc1cc(C(=O)NCCN(CC)CC)c2ccccc2n1	inactive
CCCCC(=O)O[C@]1(C(=O)CO)CC[C@H]2[C@@H]3CCC4=CC(=O)CC[C@]4(C)[C@H]3[C@@H](O)C[C@@]21C	inactive
Cc1c(C)n(Cc2ccccc2)c2ccc(C(=O)OCCN(C)C)cc12	inactive
CC1=C(C(=O)O)N2C(=O)[C@@H](NC(=O)[C@H](N)c3ccc(O)cc3)[C@H]2SC1	inactive
C=C1C[C@H]2[C@@H]3C=C(C)C4=CC(=O)CC[C@]4(C)[C@H]3CC[C@]2(C)[C@@]1(OC(C)=O)C(C)=O	inactive
C[C@H]1C[C@H]2[C@@H]3CCC4=CC(=O)C=C[C@]4(C)[C@@]3(Cl)[C@@H](O)C[C@]2(C)[C@@]1(O)C(=O)CO	inactive
COc1cc2c(cc1OC)[C@@H]1CC(=O)[C@@H](CC(C)C)CN1CC2	inactive
C[C@@H]1C[C@H]2[C@@H]3C[C@H](F)C4=CC(=O)C(Cl)=C[C@]4(C)[C@@]3(F)[C@@H](O)C[C@]2(C)[C@@]1(O)C(=O)CO	inactive
NC(=O)CC[C@@H]1NC(=O)[C@H](Cc2ccccc2)NC(=O)[C@H](Cc2ccc(O)cc2)NC(=O)CCSSC[C@@H](C(=O)N2CCC[C@H]2C(=O)N[C@@H](CCCN=C(N)N)C(=O)NCC(N)=O)NC(=O)[C@H](CC(N)=O)NC1=O	inactive
CCCOC(C(=O)OC1CCN(C)CC1)(c1ccccc1)c1ccccc1	inactive
Cc1nc2n(c(=O)c1CCN1CCC(c3noc4cc(F)ccc34)CC1)CCC[C@H]2O	inactive
CCN(CC)CCOC(=O)C(c1ccccc1)C1CCCCC1 (stereo not given)	inactive
CCCCCC=CCC=CCCCCCCCC(=O)OCC	inactive
C[n+]1c2cc(N)ccc2cc2ccc(N)cc21 (tested in a mixture with another compound)	13.3 µM (active)

SMILES	Potency
COc1cccc(CCc2ccccc2OCC(CN(C)C)OC(=O)CCC(=O)O)c1 (stereo not given)	inactive
NCCCC[C@H](N[C@@H](CCc1ccccc1)C(=O)O)C(=O)N1CCC[C@H]1C(=O)O	inactive
CCCC(=O)Nc1ccc(OCC(O)CNC(C)C)c(C(C)=O)c1 (stereo not given)	inactive
CCOC(=O)c1cccc(N)c1	inactive
CC(C)N=C(N)/N=C(\N)Nc1ccc(Cl)cc1	inactive
CCN(CCCc1ccccc1)CCCc1ccccc1	inactive
CCC(C(=O)OCCN(CC)CC)c1ccccc1 (stereo not given)	inactive
O=C(O)CCCCC(=O)O	inactive
CCCCC1=NC2(CCCC2)C(=O)N1Cc1ccc(-c2ccccc2-c2nn[nH]n2)cc1	inactive
Cc1ccnc(NS(=O)(=O)c2ccc(N)cc2)n1	inactive
CC[N+](CC)(CCNC(=O)C(=O)NCC[N+](CC)(CC)Cc1ccccc1Cl)Cc1ccccc1Cl	inactive
C[C@H](O)C(=O)Nc1c(I)c(C(=O)NC(CO)CO)c(I)c(C(=O)NC(CO)CO)c1I	inactive
Cc1cc(N)c2cc(NC(=O)Nc3ccc4nc(C)cc(N)c4c3)ccc2n1	inactive
CC1(C)O[C@@H]2[C@@H](CO[C@@]3(COS(N)(=O)=O)OC(C)(C)O[C@@H]23)O1	inactive
CCCCCCc1ccc(O)cc1O	inactive
COc1cccc2c1C(=O)c1c(O)c3c(c(O)c1C2=O)C[C@@](O)(C(C)=O)C[C@@H]3O[C@H]1C[C@H](N)[C@H](O)[C@H](C)O1	6.68 µM (active)
CN(C)CC/C=C1/c2ccccc2COc2ccc(CC(=O)O)cc21	inactive
CC1(C)O[C@@H]2C[C@H]3[C@@H]4C[C@H](F)C5=CC(=O)C=C[C@]5(C)[C@H]4[C@@H](O)C[C@]3(C)[C@]2(C(=O)CO)O1	inactive
O=C(Nc1ccc(Oc2ccc(Cl)cc2)c(Cl)c1)c1cc(I)cc(I)c1O	inactive
OC(CCN1CCCCC1)(c1ccccc1)c1ccccc1	inactive
